GLP1R inv ag: acts as inverse agonist at human GLP-1 receptor | P43220 | HEK293 GLP-1R CRE-luciferase, luminescence, 24 h; GLP-1R form is constitutively active | Potency, µM (doses to about 38.3 µM), for inactives: top-dose activity change, negative = inhibition, hits mostly inhibitors | 410,000 compounds, 1.6% hits | AID 624417; further: on the % scale 0 is the no-effect control and ±100 the full control effect; nearly all actives have a fitted effect of over 55% in size
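Cells are plated, allowed 12 hours at 37 deg C, then treated with compounds for 24 hr before luciferase detection reagent is added and luminescence is read after 12 min at room temperature. The HEK293 line carries constitutively active GLP-1R with a cAMP-responsive reporter.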
Tb PFK inh: T. brucei PFK enzyme inhibition; O15648; T. brucei PFK, ADP-Glo luminescence; Potency, µM (top dose mostly 57.5 µM), for the others: at the top dose activity, negative = inhibition, hits mostly inhibitors; 330,000 compounds, 0.17% hits;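 further: 0% = uninhibited 1x PFK enzyme wells and -100% = no-enzyme wells; nearly all actives have a fitted effect of over 60% in size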
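Luminescent ADP detection (ADP-Glo, two-step: ATP depletion then ADP-to-ATP conversion for luciferase) reported PFK activity after 45 min room-temperature reaction of 1.25 nM enzyme with 0.5 mM F6P and 0.1 mM ATP at pH 8.0.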
Pin1 inh: blocks the human prolyl isomerase Pin1 | Potency, µM (highest dose often 115 µM), for inactives: top-dose activity, negative = inhibition, hits mostly inhibitors | Q13526 | Pin1 FP peptide displacement, HiFluor488, 10 min | AID 504891 | 390,000 compounds, 0.009% hits; active means well fitted inhibition curve with a large enough effect in the polarisation, with a control signal flat, not every such curve was filed as active; inconclusive means small, poorly fitted or top-dose-only effect, or effect the other way, or a change in a side signal; inactive means no such curve, though single readings can be large or run the other way; the % refers to the polarisation; further: on the % scale 0 is the no-effect control and ±100 the full control effect
HEK293 tox: cytotoxicity in counter-screen for GLP-1R inverse agonists; HEK293 cAMP-luciferase reporter cells, luminescence, 24 h; Potency, µM (doses to about 38.3 µM), without a hit: at the top dose activity change, negative = inhibition, actives largely listed as inhibitors; 410,000 compounds, 0.13% hits; AID 624418;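 further: loss of luciferase light is scored as toxicity; on the % scale 0 is the no-effect control and ±100 the full control effect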
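MLSMR compounds, 24 hr on cells at 37 deg C/5% CO2; luminescence after luciferase reagent (12 min RT). Inhibition counted as the undesired cytotoxic outcome.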
GLP-1R agonist: agonists of human GLP-1 receptor; HEK293 GLP-1R CRE-luciferase, luminescence, 4-6 h; cells express a hypersensitive GLP-1R form; Potency, µM (doses to about 45.6 µM), inactives show at the top dose activation, usual class: activators; 380,000 compounds, 0.007% hits; AID 624172; further: % of control where 0% means no effect
PGK inhibitor: T. brucei PGK inhibition; P07378; PGK/GAPDH coupled, Kinase-Glo luminescence, 60 min; Potency, µM (highest dose often 57.5 µM), for the others: top-dose activity change, negative = inhibition, hits mostly inhibitors; 380,000 compounds, 0.043% hits; AID 602233; further: on the % scale 0 is the no-effect control and ±100 the full control effect; nearly all actives have a fitted effect of over 60% in size
Target sequence (P07378 whole entry, looked up): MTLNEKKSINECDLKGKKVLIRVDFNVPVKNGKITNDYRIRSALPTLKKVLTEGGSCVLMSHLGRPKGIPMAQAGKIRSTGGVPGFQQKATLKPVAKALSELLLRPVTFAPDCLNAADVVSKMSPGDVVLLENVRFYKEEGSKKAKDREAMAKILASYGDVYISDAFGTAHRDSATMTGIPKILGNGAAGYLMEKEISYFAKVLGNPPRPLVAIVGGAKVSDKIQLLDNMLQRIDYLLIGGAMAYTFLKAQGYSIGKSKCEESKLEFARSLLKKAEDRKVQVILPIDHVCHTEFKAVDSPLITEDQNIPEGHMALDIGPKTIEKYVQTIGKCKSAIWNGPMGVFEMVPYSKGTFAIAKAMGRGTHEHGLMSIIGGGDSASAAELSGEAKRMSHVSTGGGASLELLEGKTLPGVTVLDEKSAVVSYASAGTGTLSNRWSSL
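Luminescent ATP detection (Kinase-Glo Plus) follows a 60-minute room-temperature incubation, with wells lacking PGK as controls. Buffer: 100 mM TEA (pH 7.6), 5 mM MgCl2, 0.01% Tween-20. Coupling enzyme GAPDH (100 nM final) supplies unstable 1,3-BPG in-well.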
An asterisk follows results filed as active; [ ] = another dose, or the depositor's remark. Shown are actives, neighbours in structure and some others; about 1.8% of the full set was active somewhere. Unless noted, the call rests on the fitted dose curve; in most records, active means well fitted curve in the direction sought with a large enough effect; inconclusive means small, poorly fitted or top-dose-only effect, or another doubt; inactive means no such curve, though single readings can be large; an effect the other way counts as inactive or inconclusive. Potency means the concentration at half of the fitted maximal effect.

CCNC(=S)N/N=C(\C)c1cccc(C(F)(F)F)c1 was read as GLP1R inv ag 4.5µM*, Tb PFK inh -1%, Pin1 inh 4%, HEK293 tox 4.5µM*, GLP-1R agonist 16% and PGK inhibitor -5%.
Screening CN(CC(=O)Nc1cccc(F)c1)C(=O)c1cc2c(s1)CCCCC2 returned GLP1R inv ag inconclusive, Tb PFK inh -1%, Pin1 inh -9%, HEK293 tox -8%, GLP-1R agonist 13% and PGK inhibitor -8%.
Screening COc1ccc(OC)c(NC(=O)c2ccc(CN3CCc4ccccc4C3)cc2)c1 returned GLP1R inv ag 11µM*, Tb PFK inh -3%, Pin1 inh 2%, HEK293 tox 2%, GLP-1R agonist 2% and PGK inhibitor 0%.
Cc1ccc(C(=O)NCC(c2ccco2)N2CCc3ccccc3C2)cc1C (stereo not given) was read as GLP1R inv ag 11µM*, Tb PFK inh 0%, Pin1 inh 3%, HEK293 tox -4%, GLP-1R agonist -3% and PGK inhibitor 2%.
Screening CCN(CC)S(=O)(=O)c1ccc(C(=O)NCCSc2c(-c3ccc(C)cc3)[nH]c3ccccc23)cc1 returned GLP1R inv ag -18%, Pin1 inh 21%, HEK293 tox 1% and PGK inhibitor inactive.
CCCCNC(=S)N/N=C/C1=CCC2CC1C2(C)C (stereo not given) was read as GLP1R inv ag inconclusive, Tb PFK inh -7%, Pin1 inh 7%, HEK293 tox 7%[1.53 µM], GLP-1R agonist -1% and PGK inhibitor -9%.
`COc1ccc(-n2c(C)nc3cc(C(=O)NC4CCCC4)ccc32)cc1` gave GLP1R inv ag -22%, Pin1 inh 0%, HEK293 tox -9% and PGK inhibitor -3%.
`CC(C)n1c(NCc2cc(Cl)ccc2O)nc2ccccc21` gave GLP1R inv ag 10µM*, Tb PFK inh 0%, Pin1 inh 0%, HEK293 tox 13%, GLP-1R agonist 16% and PGK inhibitor -5%.
`O=C(CNc1ccc(Br)cc1)Nc1ccc(S(=O)(=O)N2CCCC2)cc1` gave GLP1R inv ag 10µM*, Tb PFK inh inconclusive, Pin1 inh -6%, HEK293 tox -27%, GLP-1R agonist -15% and PGK inhibitor inactive.
For S=C(Nc1ccccc1)Nc1ccc(Br)cn1 the results were GLP1R inv ag inconclusive, Tb PFK inh 2%, Pin1 inh -1%, HEK293 tox 3.5µM*, GLP-1R agonist 6% and PGK inhibitor 15%.
COc1ccccc1C(CNC(=O)c1ccc(-c2ccccc2Cl)o1)N1CCCC1 (stereo not given) was read as GLP1R inv ag 4.5µM*, Tb PFK inh 7%, Pin1 inh 12%, HEK293 tox inconclusive, GLP-1R agonist 21% and PGK inhibitor 2%.
`CCOC(=O)c1c(NC(=O)CSc2cn(CCNC(=O)c3ccc(OC)c(OC)c3)c3ccccc23)sc2c1CCC2` gave GLP1R inv ag 8%, Pin1 inh inconclusive, HEK293 tox 4%, GLP-1R agonist 1% and PGK inhibitor -8%.
Screening CCc1ccc(NC(=O)CN2C(=O)C3(SCC(=O)N3c3ccccc3)c3ccccc32)cc1 (stereo not given) returned GLP1R inv ag inconclusive, Pin1 inh 10%, HEK293 tox 2%, GLP-1R agonist 5% and PGK inhibitor -4%.
Cn1c(Sc2ccc(Cl)cc2)c(C=O)c2ccccc21 was read as GLP1R inv ag 3.2µM*, Tb PFK inh -3%, Pin1 inh -2%, HEK293 tox inconclusive, GLP-1R agonist -35% and PGK inhibitor inactive.
Screening CCCNCc1cc(Br)ccc1OCC(=O)NCCc1ccccc1 returned GLP1R inv ag -70%, Tb PFK inh 1%, Pin1 inh 15%, HEK293 tox inconclusive, GLP-1R agonist -5% and PGK inhibitor -2%.
